Source: PubChem BioAssay (NCI)
This is part of a sample that, as a whole, favours compounds with a hit. Of some 83,000 tested, about 20% had one in any assay.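 Step 1: grow cells in 96-well plates. Step 2: add test compound at a single concentration. Step 3: incubate 48 h. Step 4: record percent growth.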 Active and inactive are the calls of the source. The calls were made as follows: active = growth percent below 10; inactive = the rest.

Assays:
Assay in all cases: NCI-60 one-dose screen, 48 h (100 = growth as untreated, 0 = no growth, -100 = all killed)
Conditions in all cases: 10 µM unless noted
SK-MEL-2 melanoma = test system: SK-MEL-2 melanoma
EKVX NSCLC = test system: EKVX NSCLC
SN12C renal = test system: SN12C renal
UO-31 renal = test system: UO-31 renal
TK-10 renal = test system: TK-10 renal
ACHN renal = test system: ACHN renal
CAKI-1 renal = test system: CAKI-1 renal
A498 renal = test system: A498 renal
CCRF-CEM leukemia = test system: CCRF-CEM leukemia
MOLT-4 leukemia = test system: MOLT-4 leukemia

Measured: growth

CCCCCCCCCCCCNC(=O)[C@H]1CSC(c2ccc(OC)c(F)c2)N1 (stereo not given in full)
active: SK-MEL-2 melanoma -93.7% | EKVX NSCLC -87.4% | SN12C renal -93% | UO-31 renal -99.9% | TK-10 renal -96.3% | ACHN renal -100% | CAKI-1 renal -97.8% | A498 renal -96.3% | CCRF-CEM leukemia -42.5% | MOLT-4 leukemia -66.9%

C/C(Cc1ccc(Cl)cc1)=C(\c1ccc(OCCN2CCCCCC2)cc1)c1ccc(OC(=O)Cc2ccccc2)cc1
inactive: SK-MEL-2 melanoma 90.6% | EKVX NSCLC 90.2% | SN12C renal 68.7% | UO-31 renal 44.6% | TK-10 renal 86.7% | ACHN renal 85.2% | CAKI-1 renal 79.4% | A498 renal 92.5% | CCRF-CEM leukemia 57.2% | MOLT-4 leukemia 24.4%

Cc1ccc2c(c1)O/C(=C\c1cccc(OCC(=O)c3ccccc3)c1)C2=O
active: MOLT-4 leukemia -34.3%
inactive: SK-MEL-2 melanoma 70% | EKVX NSCLC 95.5% | SN12C renal 107% | UO-31 renal 78.4% | TK-10 renal 133% | ACHN renal 103% | CAKI-1 renal 85.1% | A498 renal 106% | CCRF-CEM leukemia 129%

CC[C@H](Nc1cc(C)nc(N)n1)c1nc2cccc(NCc3ccc(C(=O)NO)cc3)c2c(=O)n1-c1ccccc1
inactive: SK-MEL-2 melanoma 33.1% | EKVX NSCLC 64.3% | SN12C renal 29% | UO-31 renal 80.1% | TK-10 renal 32.1% | ACHN renal 79.9% | CAKI-1 renal 71.8%
active: A498 renal -3.63% | CCRF-CEM leukemia -11% | MOLT-4 leukemia -9.86%

O=C(O)c1ccccc1Nc1cccc(S(F)(F)(F)(F)F)c1
inactive: SK-MEL-2 melanoma 83.6% | EKVX NSCLC 99.3% | SN12C renal 96.4% | UO-31 renal 85.6% | TK-10 renal 87.8% | ACHN renal 98.4% | CAKI-1 renal 94.6% | A498 renal 95.1% | CCRF-CEM leukemia 98.4% | MOLT-4 leukemia 88.1%

COc1ccc(OCC(=O)Nc2ccc(-c3nc4ccccc4s3)cc2C)cc1
inactive: SK-MEL-2 melanoma 94.1% | EKVX NSCLC 65% | SN12C renal 88.8% | UO-31 renal 44.7% | TK-10 renal 64.9% | ACHN renal 99.4% | CAKI-1 renal 78.4% | A498 renal 101% | CCRF-CEM leukemia 89.6% | MOLT-4 leukemia 55.9%

O=C1C2CC=CCC2C(=O)N1CNc1ccc(Cl)cc1 (stereo not given)
inactive: SK-MEL-2 melanoma 94.2% | EKVX NSCLC 88.6% | SN12C renal 90.8% | UO-31 renal 47% | TK-10 renal 107% | ACHN renal 88.8% | CAKI-1 renal 90.2% | A498 renal 96.5% | CCRF-CEM leukemia 120% | MOLT-4 leukemia 101%

Cn1c2ccccc2c2c3c(c4c5ccccc5n(CCCCCC#N)c4c21)C(=O)N(O)C3=O
inactive: SK-MEL-2 melanoma 34.5% | EKVX NSCLC 88.2% | SN12C renal 10.8% | TK-10 renal 42.1%
active: UO-31 renal 2.03% | ACHN renal -0.622% | CAKI-1 renal -32.3% | A498 renal -32% | CCRF-CEM leukemia 3.22% | MOLT-4 leukemia 1.13%

Cc1nc2nc(N)nc(N)c2nc1C
inactive: SK-MEL-2 melanoma 86.5% | EKVX NSCLC 97.9% | SN12C renal 93.1% | UO-31 renal 78.6% | TK-10 renal 95.4% | ACHN renal 96.3% | CAKI-1 renal 92.3% | A498 renal 100% | CCRF-CEM leukemia 98.5% | MOLT-4 leukemia 118%

CSc1nc(NCCO)c(C#N)c(-c2cccc(N)c2)n1
inactive: SK-MEL-2 melanoma 108% | EKVX NSCLC 81.4% | SN12C renal 94.7% | UO-31 renal 74.6% | TK-10 renal 145% | ACHN renal 92.3% | CAKI-1 renal 80.3% | A498 renal 83.7% | CCRF-CEM leukemia 94.9% | MOLT-4 leukemia 95.6%

O=C(Nc1ccc(Nc2cc(Nc3ccccc3)ncn2)cc1)Nc1cc(C(F)(F)F)ccc1F
inactive: SK-MEL-2 melanoma 82.8% | EKVX NSCLC 80.5% | SN12C renal 78.5% | UO-31 renal 65.6% | TK-10 renal 89.5% | ACHN renal 66.9% | CAKI-1 renal 74.4% | A498 renal 75.3% | CCRF-CEM leukemia 71.7% | MOLT-4 leukemia 63.6%

Nc1nc(SCc2ccccc2)c2ncn(C3CCCC3)c2n1
inactive: SK-MEL-2 melanoma 94.6% | EKVX NSCLC 99.6% | SN12C renal 107% | UO-31 renal 89.9% | TK-10 renal 125% | CAKI-1 renal 102% | A498 renal 102% | CCRF-CEM leukemia 96.3% | MOLT-4 leukemia 113%
active: ACHN renal -81.5%

c1ccc(CSc2ncnc3nc[nH]c23)nc1
inactive: SK-MEL-2 melanoma 112% | EKVX NSCLC 99.6% | SN12C renal 98.6% | UO-31 renal 96.4% | TK-10 renal 101% | ACHN renal 105% | CAKI-1 renal 57% | A498 renal 102% | CCRF-CEM leukemia 102% | MOLT-4 leukemia 97.7%

COc1cccc(-c2nc3sccn3c2-c2ccnc(NCCCNS(=O)(=O)c3ccc(Cl)cc3)c2)c1
inactive: SK-MEL-2 melanoma 45.3% | EKVX NSCLC 47.8% | SN12C renal 41.1% | UO-31 renal 11.9% | TK-10 renal 83.1% | ACHN renal 36.3% | CAKI-1 renal 32.6% | A498 renal 38.7% | CCRF-CEM leukemia 23.2% | MOLT-4 leukemia 21.6%

Cc1ccc(Nc2nc(N)nc(Nc3ccc4ccccc4c3)n2)cc1
inactive: SK-MEL-2 melanoma 50.6% | EKVX NSCLC 72.1% | SN12C renal 40.3% | UO-31 renal 46.4% | TK-10 renal 69% | ACHN renal 46.6% | CAKI-1 renal 30.3% | A498 renal 17.6% | CCRF-CEM leukemia 27.8% | MOLT-4 leukemia 47.9%

COc1ccc(-c2c3c(nc4n[nH]c(-c5ccc(Cl)cc5)c24)-c2ccccc2C(=O)C3=O)cc1
active: SK-MEL-2 melanoma -49.8% | UO-31 renal 0.604% | TK-10 renal -28.7% | CCRF-CEM leukemia -6.2% | MOLT-4 leukemia 0.0593%
inactive: EKVX NSCLC 59% | SN12C renal 12% | ACHN renal 10.7% | CAKI-1 renal 47.1% | A498 renal 53.8%

Nc1nc2ccc(-c3nc4ccc5[nH]ncc5c4c4c3CCC4)cc2s1
active: CAKI-1 renal 1.07% | A498 renal -9.59%
inactive: SK-MEL-2 melanoma 21.5% | EKVX NSCLC 19.4% | SN12C renal 28.4% | UO-31 renal 14.7% | TK-10 renal 22.3% | ACHN renal 17.7% | CCRF-CEM leukemia 17.3% | MOLT-4 leukemia 18.5%

Cc1ccc2c(c1)C(=O)/C(=C/c1ccc(OCC(=O)c3ccccc3)cc1)O2
inactive: SK-MEL-2 melanoma 77.8% | EKVX NSCLC 90.2% | SN12C renal 98.6% | UO-31 renal 85.5% | TK-10 renal 127% | ACHN renal 100% | CAKI-1 renal 103% | A498 renal 98.3% | CCRF-CEM leukemia 151% | MOLT-4 leukemia 33.2%

COc1ccc(/C=C/C(=O)c2c(O)c(C)c(O)c3c2OC2=CC(O)=C(C(C)=O)C(=O)[C@]23C)cc1
active: SK-MEL-2 melanoma -54.6% | EKVX NSCLC -2.89% | SN12C renal -31.3% | UO-31 renal -22.5% | TK-10 renal -9.84% | ACHN renal 0.0747% | CAKI-1 renal 6.28% | A498 renal -56.2% | CCRF-CEM leukemia -29.9% | MOLT-4 leukemia -27.9%

CCOC(=O)c1c2c(n3ccc(NC(=O)CCN4CCOCC4)cc13)C(=O)c1ncccc1C2=O
inactive: SK-MEL-2 melanoma 30.9% | EKVX NSCLC 60.4% | SN12C renal 24.2% | UO-31 renal 36% | TK-10 renal 47% | ACHN renal 16.5% | CAKI-1 renal 21.5% | A498 renal 56.2% | CCRF-CEM leukemia 19.3% | MOLT-4 leukemia 18.6%

COc1ccccc1N1CCN(CCn2c(=O)c3c(c4ccccc4n3C)n(C)c2=O)CC1
inactive: SK-MEL-2 melanoma 60.2% | EKVX NSCLC 106% | SN12C renal 81.8% | UO-31 renal 77.6% | TK-10 renal 78.9% | ACHN renal 98.5% | CAKI-1 renal 101% | A498 renal 109% | CCRF-CEM leukemia 102% | MOLT-4 leukemia 88.1%

Cc1cc2cc3cc(C)c(N(C)C)cc3nc2cc1N(C)C
active: SK-MEL-2 melanoma -31.8% | TK-10 renal -14.6%
inactive: EKVX NSCLC 34.6% | SN12C renal 15.3% | UO-31 renal 59.1% | ACHN renal 39.1% | CAKI-1 renal 43.7% | A498 renal 52.8% | CCRF-CEM leukemia 17.3% | MOLT-4 leukemia 29.1%

COc1ccc(/C(=C/c2ccc3ccccc3c2)c2nn[nH]n2)cc1OC
inactive: SK-MEL-2 melanoma 40.3% | EKVX NSCLC 43.9% | SN12C renal 37.2% | UO-31 renal 41.4% | TK-10 renal 54.5% | ACHN renal 54.4% | CAKI-1 renal 23.3% | A498 renal 14.5% | CCRF-CEM leukemia 19.7% | MOLT-4 leukemia 37.8%

CCCCNP1(NCCCC)=NP(NCCCC)(NCCCC)=NP(NCCCC)(NCCCC)=NP(NCCCC)(NCCCC)=N1
active: SK-MEL-2 melanoma -23.1% | EKVX NSCLC -17.2% | A498 renal 4.56% | CCRF-CEM leukemia -16.8% | MOLT-4 leukemia -38.5%
inactive: SN12C renal 20.1% | UO-31 renal 37.6% | TK-10 renal 13.6% | ACHN renal 33.9% | CAKI-1 renal 64.4%

COc1ccc(C/C(C)=C(\c2ccc(Cl)cc2)c2ccc(OCCN3CCCCCC3)cc2)cc1
inactive: SK-MEL-2 melanoma 90.5% | EKVX NSCLC 91.7% | SN12C renal 78.3% | UO-31 renal 67.9% | TK-10 renal 90.3% | ACHN renal 86.4% | CAKI-1 renal 84.1% | A498 renal 92.1% | CCRF-CEM leukemia 61.6% | MOLT-4 leukemia 58.7%

CCC(=O)Oc1ccc(/C(=C(\C)c2ccccc2)c2ccc(OCCN(CC)CC)cc2)cc1
inactive: SK-MEL-2 melanoma 108% | EKVX NSCLC 103% | SN12C renal 84.5% | UO-31 renal 63.3% | TK-10 renal 87.4% | ACHN renal 94.8% | CAKI-1 renal 100% | A498 renal 99.9% | CCRF-CEM leukemia 77.8% | MOLT-4 leukemia 66.4%

CCCCCCCCCCCCCCCCCCNC(=O)[C@H]1CSC(c2ccc(F)c(OC)c2)N1 (stereo not given in full)
inactive: UO-31 renal 45.5% | ACHN renal 30.3%
active: SK-MEL-2 melanoma -94.1% | EKVX NSCLC -57.5% | SN12C renal -79.2% | TK-10 renal 6.86% | CAKI-1 renal -76.8% | A498 renal 6.25% | CCRF-CEM leukemia -36.8% | MOLT-4 leukemia -14.9%
